Records with an inconclusive call do not appear. Active and inactive are the calls of the source. Unless noted, no rule for the calls is given here.
What was measured:
[1] = target: Pantothenate synthetase (Mycobacterium tuberculosis (strain ATCC 25618 / H37Rv)) (UniProt P9WIL5); assay: Recombinant Mtb pantothenate synthetase (PanC) inhibitors, coupled enzyme, confirmatory (AID 375); conditions: coupled enzyme assay; at 10 µM, stronger effect = higher value;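 also: 0% = full reaction with vehicle and 100% = no enzyme background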
Pantothenate synthetase (Mycobacterium tuberculosis (strain ATCC 25618 / H37Rv)), sequence (P9WIL5 whole entry, looked up): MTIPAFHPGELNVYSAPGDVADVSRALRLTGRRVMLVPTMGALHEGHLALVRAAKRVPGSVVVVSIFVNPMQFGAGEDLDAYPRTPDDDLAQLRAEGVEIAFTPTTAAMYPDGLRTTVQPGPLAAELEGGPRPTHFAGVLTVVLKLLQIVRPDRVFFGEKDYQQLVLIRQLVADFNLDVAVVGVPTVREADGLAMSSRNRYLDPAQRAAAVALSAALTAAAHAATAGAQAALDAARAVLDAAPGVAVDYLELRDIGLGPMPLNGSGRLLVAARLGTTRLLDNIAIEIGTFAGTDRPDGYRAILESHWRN

[2] = SK-BR-3 cell growth inhibitors, pilot screen, 24 h, human (AID 572;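 active = viability at or below 10% of carrier control in both of two separate runs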;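 also: compound exposure lasted between 18 and 24 h rather than exactly 24 h; 100% = carrier-treated control wells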); conditions: SK-BR-3 viability, CellTiter-Glo luminescence, at 10 µM, stronger effect = lower value
[3] = HUVEC growth inhibition – cell-based, human, primary screen (AID 575;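 active = viability at or below 30% in both replicate assays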;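 also: 100% = median of untreated cell wells with 0.1% DMSO on each plate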); conditions: HUVEC proliferation, CellTiter-Glo luminescence, 72 h; at 10 µM; stronger effect = lower value
[4] = growth inhibitors of H69AR lung tumor, primary screen, human, duplicate replicates (AID 580;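 active = viability at or under a set limit in both replicates, limit being median viability minus 3 SD, cut at about 48% in these data, passing the limit was not always enough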;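 also: 100% = mean luminescence of untreated wells and 0% = no signal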); conditions: H69AR lung tumor cells viability, ATP luminescence, 72 h; at 10 µM; stronger effect = lower value
[5] = reversal of MRP1-mediated doxorubicin resistance, pilot screen, H69AR cells, doxorubicin co-treatment (AID 601;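 active = viability loss from added drug above about 55%, and viability with drug at most 40%, in both replicates, limit read from the data, passing the limit was not always enough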); conditions: CellTiter-Glo, 72 h, at 10 µM; for differential viability (reversal): stronger effect = higher value
[6] = 384-well plate pilot, post-Golgi transport modulator project, inhibition of yeast transport mutant growth (AID 636; in the data active = inhibition above about 31%); conditions: absorbance 615 nm, about 18 h, stronger effect = higher value
[7] = growth suppression of yeast trafficking mutant, preliminary HTS, modulators of trafficking downstream of Golgi apparatus project, 1536-format plate, OD 615 nm (AID 637; in the data active = inhibition above about 30%); conditions: yeast transport mutant growth, absorbance 615 nm, 18 h; stronger effect = higher value
[8] = OD615 S. cerevisiae growth inhibition, permissive medium, pilot counter-assay, permissive growth control for S. cerevisiae lifespan shortening project (AID 705;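 active = growth inhibition above 25% in both replicates, a cutoff set 3 SD above the mean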); conditions: OD615, 24 h, at 10 µM, stronger effect = higher value
[9] = Restrictive medium S. cerevisiae growth inhibition, OD615, pilot screen of yeast lifespan reduction project, restrictive growth control (AID 706;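 active = growth inhibition above a set limit, 3 SD over mean compound inhibition, in both replicates, cut at about 43% in these data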;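 also: modified DeaD lifespan yeast strain shifted to restrictive glucose medium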); conditions: OD615, 48 h, at 10 µM, stronger effect = higher value
[10] = viability gain of MRP-1-high H69AR cells under doxorubicin, pilot screen, MRP-1 activator project, CellTiter-Glo, duplicate (AID 807;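 active = viability increase at or above a cutoff of the median across tested compounds plus 3 SD, cut at about 8.5% in these data, passing the limit was not always enough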;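 also: compound pretreatment 18-22 h then 72 h combined with doxorubicin; 0% = doxorubicin alone and 100% = vehicle without doxorubicin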); conditions: H69AR viability with doxorubicin, CellTiter-Glo luminescence; at 10 µM; stronger effect = higher value
[11] = growth suppression of beta-catenin knockout HCT116, pilot screen, human colon tumor cells (AID 823;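 active = cell viability at or below a set limit in both duplicate runs, the limit being the all-compound median minus 4 SD, cut at about 23% in these data, passing the limit was not always enough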;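 also: 0% = wells killed by 20 µM Hyamine and 100% = untreated DMSO cell wells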); conditions: CellTiter-Glo, 60 h, at 10 µM, stronger effect = lower value
[12] = inhibitors of the yeast RAM network, pilot screen, dse1pr::URA3 reporter, 5-FOA selection (AID 869;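 active = inhibition over a set limit, the all-compound mean plus 3 SD, in both replicate runs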;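 also: 0% = DMSO wells with no growth and 100% = 10 µM 1-NA-PP1 with full growth; RAM network block rescues cells from 5-FOA so hits raise OD615 growth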); conditions: S. cerevisiae dse1pr::URA3 5-FOA growth, OD615, 2 d, at 10 µM, stronger effect = higher value
[13] = H69AR cells + 2 uM doxorubicin, measured here: viability with 2 uM doxorubicin, stronger effect = lower value
[14] = H69AR cells, compound alone cytotoxicity

| SMILES | inhibition [1] | viability [2] | viability [3] | viability [4] | differential viability (reversal) ([5]; H69AR cells + 2 uM doxorubicin) | viability [5, 13] [%] | viability [5, 14] [%] | inhibition [6] | inhibition [7] | growth inhibition [8] | growth inhibition [9] | viability increase [10] | viability [11] | inhibition [12] |
| --- | --- | --- | --- | --- | --- | --- | --- | --- | --- | --- | --- | --- | --- | --- |
| O=c1[nH]c(=O)n(-c2cccc3ccccc23)c(O)c1C=NCCCn1ccnc1 | 0% (inactive) | 63% (inactive) | 101% (inactive) | 102% (inactive) | 10% (inactive) | 92 | 102 | -5.21% (inactive) | 1.27% (inactive) | – | – | – | – | – |
| O=c1[nH]c(=O)n(Cc2ccc(F)cc2)c(O)c1C=NCCCN1CCOCC1 | 0% (inactive) | – | 96% (inactive) | 95.5% (inactive) | 3.54% (inactive) | 91.9 | 95.5 | -1.6% (inactive) | -2.22% (inactive) | – | – | – | – | – |
| c1ccc2c3c([nH]c2c1)CNCC3 | 0% (inactive) | 116% (inactive) | 77.7% (inactive) | 89.9% (inactive) | 9.92% (inactive) | 80 | 89.9 | -1.17% (inactive) | 0.5% (inactive) | – | – | – | – | – |
| Cc1ccccc1-n1c(O)c(C=NCCN2CCOCC2)c(=O)[nH]c1=O | 2% (inactive) | – | 97.6% (inactive) | 92.4% (inactive) | -3.12% (inactive) | 95.5 | 92.4 | -5.87% (inactive) | -8.41% (inactive) | – | – | – | – | – |
| CCCCN1C(=O)NC(=O)C2(Cc3c(nc4c(C)cccn4c3=O)N3CCc4ccccc4C32)C1=O (centres undefined) | 3% (inactive) | 111% (inactive) | – | – | -19.7% (inactive) | 75.6 | 55.8 | 3.56% (inactive) | 10.5% (inactive) | – | – | – | – | – |
| CN1[C@@H]2CC[C@H]1CC(OC(=O)C1C=Nc3ccccc31)C2 (some centres undefined) | 4% (inactive) | 86% (inactive) | 82.4% (inactive) | 83.3% (inactive) | -14.3% (inactive) | 97.7 | 83.3 | 3.25% (inactive) | 0.5% (inactive) | – | – | – | – | – |
| Clc1ccc(COC(Cn2ccnc2)c2ccc(Cl)cc2Cl)cc1 (centres undefined) | 2% (inactive) | 123% (inactive) | 73.4% (inactive) | – | -9.47% (inactive) | 48 | 38.5 | – | – | – | – | – | – | – |
| O=C(Cn1cc(C(=O)c2ccccc2)c2ccccc21)NCc1ccco1 | 2% (inactive) | – | 47.3% (inactive) | 22.6% (active) | -47.2% (inactive) | 69.8 | 22.6 | 2.47% (inactive) | 6.51% (inactive) | – | – | – | – | – |
| CCOC(=O)C(C)Oc1cc(C)cc2oc(=O)c3c(c12)CCCC3 (centres undefined) | – | – | – | – | – | – | – | – | – | -9.51% (inactive) | -2.87% (inactive) | -4.65% (inactive) | 70.3% (inactive) | 1.43% (inactive) |
| Cc1c2ccncc2c(C)c2c1[nH]c1ccccc12 | 0% (inactive) | – | 1.5% (active) | – | 0.18% (inactive) | 0.98 | 1.16 | 1.56% (inactive) | 3.33% (inactive) | – | – | – | – | – |
| CN(C)[C@@H]1C(=O)C(C(N)=O)=C(O)[C@@]2(O)C(=O)C3=C(O)c4c(O)cccc4[C@@](C)(O)[C@H]3C[C@@H]12 | 2% (inactive) | 91% (inactive) | 102% (inactive) | 102% (inactive) | 11.8% (inactive) | 89.8 | 102 | 0.13% (inactive) | -2% (inactive) | – | – | – | – | – |
| CN1CCN(C(=O)COc2ccc(-c3nc4ccccc4s3)cc2)CC1 | – | – | – | – | – | – | – | – | – | -5.45% (inactive) | 10.8% (inactive) | -4.38% (inactive) | 66.1% (inactive) | 2.09% (inactive) |
| Cc1cccc(C2=NCC(=O)N(CC(=O)NCc3ccco3)c3sc4c(c32)CCCC4)c1 | 8% (inactive) | 102% (inactive) | – | – | -28.5% (inactive) | 84.4 | 55.9 | -6.49% (inactive) | 4.6% (inactive) | – | – | – | – | – |
| CC(CCc1ccccc1)NC(C)C(O)c1ccc(O)cc1 (centres undefined) | 4% (inactive) | 87% (inactive) | 87.5% (inactive) | 97.2% (inactive) | 1.7% (inactive) | 95.5 | 97.2 | -0.26% (inactive) | -3% (inactive) | – | – | – | – | – |
| CN1C[C@H](CNC(=O)OCc2ccccc2)C[C@@H]2c3cccc4c3c(cn4C)C[C@H]21 | 4% (inactive) | – | 2.42% (active) | 66.3% (inactive) | 1.09% (inactive) | 65.2 | 66.3 | – | – | – | – | – | – | – |
| Cc1ccc(Cn2c(C)c3cnn(CC(=O)N4CCC5(CC4)OCCO5)c(=O)c3c2C)cc1 | 0% (inactive) | 97% (inactive) | 98% (inactive) | – | -46.2% (inactive) | 100 | 53.8 | -0.81% (inactive) | -1.09% (inactive) | – | – | – | – | – |
| CC(C)[C@H]1C(=O)N2CCC[C@H]2[C@]2(O)O[C@](NC(=O)[C@@H]3C=C4c5cccc6[nH]cc(c56)C[C@H]4N(C)C3)(C(C)C)C(=O)N12 | 5% (inactive) | 104% (inactive) | 86.4% (inactive) | 104% (inactive) | 0.81% (inactive) | 103 | 104 | -0.78% (inactive) | 7.17% (inactive) | – | – | – | – | – |

Source: PubChem BioAssay
